According to PubChem BioAssay (NCI):
About 83,000 compounds went through this panel and 20% of them were active in at least one assay; those are over-represented in the sample as a whole.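 For each line, cells grew in 96-well plates with the test compound present at a single concentration for 48 hours.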 Values without a mark were called inactive. Activity calls are given as the source filed them. Rule for the calls: active = growth percent below 10; inactive = the rest.

Tests used:
Experiment in all cases: NCI-60 one-dose screen, 48 h (100 = growth as untreated, 0 = no growth, -100 = all killed)
[1] = test system: K-562 leukemia; conditions: 10 µM unless noted
[2] = test system: MALME-3M melanoma; conditions: 10 µM unless noted
[3] = test system: MDA-MB-231 breast; conditions: 10 µM unless noted
[4] = test system: RXF 393 renal; conditions: 10 µM unless noted
[5] = test system: SF-268 CNS; conditions: 10 µM unless noted
[6] = test system: SF-295 CNS; conditions: 10 µM unless noted
[7] = test system: SF-539 CNS; conditions: 10 µM unless noted
[8] = test system: UACC-257 melanoma; conditions: 10 µM unless noted
[9] = test system: M14 melanoma; conditions: 10 µM unless noted
[10] = test system: HCT-15 colon; conditions: 10 µM unless noted
[11] = test system: HT29 colon; conditions: 10 µM unless noted
[12] = test system: SNB-19 CNS; conditions: 10 µM unless noted
[13] = test system: U251 CNS; conditions: 10 µM unless noted
[14] = test system: PC-3 prostate; conditions: 10 µM unless noted
[15] = test system: UACC-62 melanoma; conditions: 10 µM unless noted
[16] = test system: LOX IMVI melanoma; conditions: 10 µM unless noted
[17] = test system: SK-MEL-28 melanoma; conditions: 10 µM
[18] = test system: SK-MEL-2 melanoma; conditions: 10 µM unless noted
[19] = test system: SNB-75 CNS; conditions: 10 µM unless noted
[20] = test system: SK-MEL-5 melanoma; conditions: 10 µM unless noted

SMILES	growth [1]	growth [2]	growth [3]	growth [4]	growth [5]	growth [6]	growth [7]	growth [8]	growth [9]	growth [10]	growth [11]	growth [12]	growth [13]	growth [14]	growth [15]	growth [16]	growth [17]	growth [18]	growth [19]	growth [20]
CN1C(=O)N(C)C2C1NN=c1s/c(=C\c3c[nH]c4ccccc34)c(=O)n12 (centres undefined)	8.94% (active)	60.6%	34.7%	44.5%	39.1%	12.8%	2.32% (active)	79.5%	12.3%	11.8%	11.3%	27.3%	14.5%	23.4%	38.3%	22.3%	69.4%	52.5%	–	–
O=C(Nc1ccc(I)cc1F)c1cc(F)ccc1O	6.93% (active)	-31.4% (active)	-23.7% (active)	-2.46% (active)	8.56% (active)	-68.5% (active)	1.28% (active)	-17.3% (active)	-14.5% (active)	0.237% (active)	25.6%	–	-16.8% (active)	3.39% (active)	-21.9% (active)	0.316% (active)	-5.23% (active)	-35.8% (active)	-20.7% (active)	–
CCCN1C(=O)N(CCC)C2C1NN=c1s/c(=C3\C(=O)N(C(C)C)c4ccccc43)c(=O)n12 (centres undefined)	11.3%	36.5%	41.8%	12.2%	46.8%	22.2%	23.1%	53.8%	37.8%	24.4%	18.8%	47.9%	48.4%	35.8%	31.5%	41.1%	60.7%	49.4%	–	–
O=[N+]([O-])c1cc2c(ccc3occc32)o1	11.9%	-33.1% (active)	17.3%	-2.62% (active)	18.5%	-34.9% (active)	33.5%	-20.1% (active)	-8.26% (active)	12.1%	11.8%	–	48.7%	66.7%	20.5%	–	-63.5% (active)	-46% (active)	31.7%	-77% (active)
CN1C(=O)N(C)C2(c3ccccc3)n3c(s/c(=C\c4ccccc4)c3=O)=NNC12c1ccccc1 (centres undefined)	71.2%	86.9%	85.1%	86.8%	96.9%	97.3%	93.1%	98.3%	83.4%	89.5%	95.5%	98%	96.4%	74.2%	81.2%	86.2%	101%	99.7%	–	–
S=C1NC2(c3ccccc3)CCC(=S)N2c2ccccc21 (centres undefined)	93.6%	99.5%	90.9%	116%	102%	107%	107%	110%	103%	102%	105%	97.6%	95%	96.7%	92%	99.7%	114%	97.1%	–	–
Nc1ccc(-c2nc3cc(Oc4ccc(Oc5ccc6[nH]c(-c7ccc(N)cc7)nc6c5)cc4)ccc3[nH]2)cc1	94.9%	81.4%	103%	107%	113%	63.4%	102%	95.8%	94%	100%	–	110%	96.6%	115%	58.8%	99.2%	101%	82.1%	115%	87.5%
CCOc1cccc(/C=N\Nc2nc(=O)cc(C(=O)OC)s2)c1O	50.8%	66.8%	78.7%	97%	76%	57.5%	82.6%	78.2%	63.7%	45.6%	–	75.9%	57.6%	72.8%	63%	61.7%	87.2%	99.6%	77.8%	79.8%
O=C1N=c2ccccc2=C1c1sc(=Nc2ccccc2)n(Nc2ccccc2)c1O	94.4%	108%	95.1%	107%	99.5%	102%	104%	106%	99.7%	102%	112%	101%	97.5%	97.3%	92.1%	100%	112%	103%	–	–
O=C(Nc1ccc(Br)cc1F)c1cc(F)ccc1O	8.73% (active)	-21% (active)	-25.5% (active)	4.59% (active)	12.6%	-58.3% (active)	4.66% (active)	-11.2% (active)	-11.3% (active)	2.25% (active)	18%	–	3.38% (active)	2.45% (active)	-16.4% (active)	9.8% (active)	6.8% (active)	-29.2% (active)	-16.8% (active)	–
CCN1C(=O)N(CC)C2C1NN=c1s/c(=C3\C(=O)N(CC(C)(C)C)c4ccccc43)c(=O)n12 (centres undefined)	4.89% (active)	71.3%	26%	12.3%	40%	15.9%	-17.9% (active)	71.4%	18.3%	14.2%	6.57% (active)	–	21%	20.8%	36.1%	38.7%	64%	53.6%	–	–
O=C(NC1C(O)OC(CO)C(O)C1O)NS(=O)(=O)c1ccc(Cl)cc1 (centres undefined)	108%	104%	103%	115%	98.7%	103%	101%	104%	102%	102%	–	101%	103%	94.5%	94.8%	101%	105%	101%	94%	104%
COc1ccc(-c2nc(-c3ccccn3)c(-c3ccccn3)n2CC(C)C)cc1OC1CCCC1	10.4%	16.5%	30.8%	19.3%	19%	8.48% (active)	39%	28.8%	20.9%	33.9%	–	24.2%	11.1%	12.6%	9.71% (active)	–	–	-4.88% (active)	20.5%	15.5%
O=C(N=Nc1c(O)[nH]c2ccccc12)c1oc2ccccc2c1CN1CCN(c2ccccc2)CC1	16.5%	-64.6% (active)	24.6%	-67.6% (active)	10.8%	13%	8.4% (active)	20.1%	-8.59% (active)	-8.29% (active)	–	18.6%	-22.2% (active)	-22.2% (active)	4.02% (active)	2.72% (active)	-31.8% (active)	72.9%	–	–
CC1CCCCN1CCCNC(=O)c1ccc2c(c1)sc1nc(-c3ccc(F)cc3)cn12 (centres undefined)	77%	98.3%	75.2%	91.7%	92.8%	109%	98.6%	124%	97.1%	104%	–	104%	99.1%	83.8%	100%	93.1%	104%	103%	83.5%	99.3%
CCC1=C[C@]2(C3CC(=O)N(c4ccccc4)C3=O)CC(C(C)(C)C)C[C@@H]2[C@@H]2C(=O)N(c3ccccc3)C(=O)[C@H]12 (some centres undefined)	83.7%	91.5%	81.4%	87.3%	78.5%	93.6%	95.3%	57.1%	83.7%	87.7%	–	86.2%	79.1%	56.7%	71.9%	–	92.6%	82.8%	66.3%	92.1%
